Assay results taken from PubChem BioAssay (EPA / NIEHS).
Activity calls are given as the source filed them. How the source made its calls: active means hit-call score of the fitted dose curve at least 0.9, where 1 is the maximum; inactive means score below 0.9.

read-out: Insulin Like Growth Factor 1 (IGF1), IGF1 (gene 3479); assay: LTEA_HepaRG_IGF1: Life Technologies and Expression Analysis (LTEA) Assay for Insulin Like Growth Factor 1 (IGF1) using HepaRG (AID 2283506); details: mRNA level, 48 h; actives raise or lower the signal
Description: LTEA_HepaRG is a cell based, multiplexed-readout assay that uses HepaRG, a human liver cell line, with measurements taken at 48 hours after chemical dosing on a 96-well plate.LTEA_HepaRG_IGF1 is one of 102 assay component(s) measured in the LTEA HepaRG cell culture assay. It is a marker of Cell proliferation, survival, death.Data from the assay component LTEA_HepaRG_IGF1 was analyzed into 1 endpoint. This assay endpoint, LTEA_HepaRG_IGF1, was analyzed with bidirectional fitting relative to DMSO as the negative control and baseline of activity. Using a type of inducible reporter, measures of mRNA induction for gain or loss-of-signal activity can be used to understand regulation of transcription factor activity. To generalize the intended target to other relatable targets, this assay endpoint is annotated to the growth factor intended target family, where the subfamily is insulin-like.
A total of 1060 chemcials from the ToxCast library were tested in eight-point concentration-response experiments. Cell culture and cytotoxicity assays were conducted at Thermo Fisher Scientific's Custom Services facility (Madison, WI). A single lot of human HepaRG cells (Thermo Fisher Scientific, Frederick, MD) was used for the cell culture experiments. 96-well format collagen type I coated plates of human HepaRG cells were prepared using established methods. Briefly, cryopreserved HepaRG cells were thawed, plated at a density of approximately 100,000 cells/well in HepaRG Thaw, Plate, and General Purpose media (HPRG770, Thermo Fisher Scientific), and incubated for 48 hours. 0.5% DMSO was selected as vehicle control to balance the requisite need of DMSO in HepaRG cultures to maintain differentiation (for example, baseline metabolism, proportions of hepatocytes vs. cholangiocytes), while enabling further hepatic receptor pathway activation (for example, PXR and CAR) in response to chemical exposure. 48 hours after plating, the culture medium was replaced with HepaRG Serum-Free Incudtion Media. Cells were exposed to each test chemical in duplicate and maintained in CO2 incubators for another 48 hours. Chemical plates were thawed to room temperature and 200x concentrations of treatment groups were prepared. 8-point conentration-reponse curves were made with the highest exposure at 100 uM, followed by half-log dilutions, all in 0.5% DMSO. Each test plate contained variouse controls, induction positive controls (1mM phenobarbital), cytotoxicity positive controls ([…] aflatoxin B1), vehicle controls (0.5% DMSO), and total lysis controls (0.5% DMSO). Cell morphology images were taken using an Essen IncuCyte FLR automated microscope, with six 96-well plates imaged in about 24 minutes. Images were captured and exported and JPEG files. Spent culture media was transfered to black-well plates for the LDH assay, and remaining media was sorted at -80 C for later use. Cells were treated with RLT buffer and frozen until shipped for gene expression analysis. Total RNA was isolated from the cell suspension in 75 uL of Buffer RLT (Qiagen, Germantown, MD 20874) by Quintiles/Expression Analysis (Durham, NC) using a custom isolation procedure. Total RNA from each plate well was transferred to a preamplification plate. Fluidigm's 96.96 Dynamic ArrayTM (Fluidigm, Amsterdam, the Netherlands) technology was used for gene expression analyses by quantitative reverse transcription polymerase chain reaction (qRT-PCR, performed by Quintiles/Expression Analysis, Durham, NC)89. Standard TaqManTM Assays (Applied Biosystems/ThermoFisher Scientific, Foster City, CA) were used to assess the expression of 93 genes selected based on their selectivity and sensitivity to important hepatic receptors known to be modulated by environmental chemicals; importance in human hepatocyte functionality; and hepatotoxicity. […]

SMILES | outcome | AC50
C[C@]12CC[C@@H]3c4ccc(O)cc4C[C@@H](CCCCCCCCCS(=O)CCCC(F)(F)C(F)(F)F)[C@H]3[C@@H]1CC[C@@H]2O (stereo not given in full) | inactive | 
C[C@]12C[C@H](O)[C@H]3[C@@H](CCC4=CC(=O)CC[C@@]43C)[C@@H]1CC[C@@H]2C(=O)CO | inactive | 
CCCCOC(=O)[C@@H](C)Oc1ccc(Oc2ccc(C(F)(F)F)cn2)cc1 | inactive | 
CCN(Cc1c(F)cccc1Cl)c1c([N+](=O)[O-])cc(C(F)(F)F)cc1[N+](=O)[O-] |  | 50 µM (active)
COCCO | inactive | 
CC(=O)[C@H]1CC[C@H]2[C@@H]3CCC4=CC(=O)CC[C@]4(C)[C@H]3CC[C@]12C |  | 32.4 µM (active)
CC(=O)S[C@@H]1CC2=CC(=O)CC[C@]2(C)[C@H]2CC[C@@]3(C)[C@@H](CC[C@@]34CCC(=O)O4)[C@H]12 |  | 68.7 µM (active)
c1ccc(Nc2ccccc2)cc1 | inactive | 
CCCCOC(=O)C(C)Oc1ccc(Oc2ccc(C(F)(F)F)cn2)cc1 (stereo not given) | inactive | 
CCC(C)OC(=O)N1CCCCC1CCO (stereo not given) | inactive | 
Oc1ccc(C(c2ccc(O)cc2)C(Cl)(Cl)Cl)cc1 | inactive | 
CSC(=O)c1cccc2nnsc12 | inactive | 
CCOC(=O)C(C)Oc1ccc(Oc2cnc3cc(Cl)ccc3n2)cc1 (stereo not given) |  | 1.06 µM (active)
COC(=O)c1ccc(I)cc1S(=O)(=O)NC(=O)Nc1nc(C)nc(OC)n1 | inactive | 
CC(C)(c1ccc(O)cc1)c1ccc(O)cc1 | inactive | 
C#C[C@]1(O)CC[C@H]2[C@@H]3CCC4=CC(=O)CC[C@@H]4[C@H]3CC[C@@]21CC | inactive | 
COC(=O)c1ccccc1C(=O)O | inactive | 
O=C(O)c1ccccc1 | inactive | 
OB(O)O | inactive | 
O=C(c1ccc(O)cc1O)c1ccc(O)cc1O | inactive | 

SMILES | outcome | AC50
CCCOC(=O)c1ccc(C(=O)OCCC)nc1 | inactive | 
CC1(C)C(C=C(Cl)Cl)C1C(=O)OCc1cccc(Oc2ccccc2)c1 (stereo not given) | inactive | 
C#CCOC(=O)[C@@H](C)Oc1ccc(Oc2ncc(Cl)cc2F)cc1 | inactive | 
CCOC(=O)c1ccc(O)cc1 | inactive | 
N#CSCSc1nc2ccccc2s1 |  | 77.2 µM (active)
N[C@@H](Cc1cc(I)c(Oc2ccc(O)c(I)c2)c(I)c1)C(=O)O | inactive | 
CCCN(CCC)c1c([N+](=O)[O-])cc(C(F)(F)F)c(N)c1[N+](=O)[O-] |  | 22.7 µM (active)
S=C([S-])NCCNC(=S)[S-].[Mn+2] |  | 5 µM (active)
COC(=O)CSc1cc(N=c2sc(=O)n3n2CCCC3)c(F)cc1Cl | inactive | 
CCSC(=O)N(CC(C)C)CC(C)C | inactive | 
CCOC(=O)COc1cc(-n2ncc(C(F)(F)F)c(C)c2=O)c(F)cc1Cl | inactive | 
CCCCC(CC)COC(=O)c1ccccc1C(=O)O (stereo not given) |  | 50.8 µM (active)
COc1c(Cl)ccc(Cl)c1C(=O)O | inactive | 
CC(C)(C)[C@@H](O)[C@@H](Cc1ccc(Cl)cc1)n1cncn1 | inactive | 
CCCOC(=O)NCCCN(C)C | inactive | 
c1ccc2[nH]c(-c3cscn3)nc2c1 | inactive | 
CC(C)CCCCCCc1ccc(O)cc1 | inactive | 
O=C(O)C1(C(=O)Nc2ccc(Cl)cc2Cl)CC1 | inactive | 
CCNc1nc(N)nc(Cl)n1 | inactive | 
CN(C)C(=O)Nc1ccc(Cl)c(Cl)c1 | inactive | 
